# In PubChem BioAssay AID651660 (Broad Institute, 2012):
# Out of some 1,900 compounds screened, about 15 (0.8%) were called active. The entries come from a sample that favours actives as a whole. A number with no mark means an inactive call.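 Rule for the calls: active = every replicate shows at least 50% inhibition; inconclusive = mean inhibition at least 50% but some replicate below; inactive = the rest.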
# Molecular target: DNA repair protein RAD52 homolog (Homo sapiens) (UniProt P43351)
# Test: RAD52 ssDNA annealing inhibitors, primary screen, biochemical, FRET, single point (AID 651660);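 note: 0% = median of neutral control wells and 100% = median of positive control wells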
# Settings: Recombinant RAD52 ssDNA annealing, FRET fluorescence, 30 min; at 18.7 µM; active compounds read high
# Sequence of DNA repair protein RAD52 homolog (Homo sapiens) (P43351 whole entry, looked up): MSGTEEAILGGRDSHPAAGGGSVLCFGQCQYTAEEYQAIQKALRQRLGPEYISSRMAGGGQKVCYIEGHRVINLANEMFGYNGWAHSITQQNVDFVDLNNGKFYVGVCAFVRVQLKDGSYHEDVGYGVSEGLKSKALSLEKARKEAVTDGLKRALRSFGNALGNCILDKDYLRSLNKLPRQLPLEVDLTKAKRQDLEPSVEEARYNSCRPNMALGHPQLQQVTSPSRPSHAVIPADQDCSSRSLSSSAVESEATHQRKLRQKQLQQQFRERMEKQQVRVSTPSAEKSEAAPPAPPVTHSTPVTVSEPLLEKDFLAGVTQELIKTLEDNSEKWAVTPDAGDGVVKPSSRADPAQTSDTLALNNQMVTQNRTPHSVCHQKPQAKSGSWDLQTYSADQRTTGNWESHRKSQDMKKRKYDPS
row,SMILES,inhibition
1,NCCOc1ccccc1OCCN,2.09%
2,COc1ccc(NC(=O)CC(c2ccccc2)c2ccco2)cc1 (configuration not stated),-8.33%
3,O=C(CN1C(=O)C2CCc3[nH]c4ccccc4c3C2C1=O)N1CCCC1 (configuration not stated),-14.6%
4,Cc1nc(-c2coc3c(CN(C)C)c(O)ccc3c2=O)cs1,5.53%
5,CCOc1cc2oc(=O)c3c(c2cc1Cl)CCC3,-1.74%
6,O=C(CCC(=O)NCCO)NCCO,4.45%
7,N=C1C(c2ccccc2)=C(O)CN1CCCO,-1.52%
8,CC(C)Oc1ccc(C(CC(=O)O)c2ccc(F)cc2)cc1 (configuration not stated),-7.3%
9,CNCCCN1c2ccccc2CCc2ccccc21,-18.4%
10,COc1c2ccoc2nc2c(OC)cccc12,10.6%
11,O=C(O)c1ccccc1Nc1cccc(C(F)(F)F)c1,-6.2%
12,Nc1ccc2nc(Cc3ccccc3)[nH]c2c1,33.4%
13,CSc1ccc2c(c1)N(CCC1CCCCN1C)c1ccccc1S2 (configuration not stated),61.6% (active)
14,C1CCC(C(CC2CCCCN2)C2CCCCC2)CC1 (configuration not stated),62.5% (active)
15,CC1(C)CC(=O)C(C(=O)CCCCC(=O)C2C(=O)CC(C)(C)CC2=O)C(=O)C1,-11.5%
16,Cc1ccc2nc(NC3=NC(CC(=O)O)C(=O)N3)nc(C)c2c1 (configuration not stated),7.8%
17,CCn1c(N2CCN(CC(=O)c3c(C)n(C)c4ccc(OC)cc34)CC2)nc2c1c(=O)[nH]c(=O)n2C,-1.17%
18,COc1ccc2[nH]c(=O)c3c(c2c1)OC(C)(C)C=C3,-5.72%
19,O=C1Cc2ccccc2C(c2ccccc2)N1 (configuration not stated),-8.11%
20,C(=C\c1ccc2ccccc2n1)/c1ccccc1,3.46%
21,Cc1cccc(-n2c(Cc3ccccc3)n[nH]c2=S)c1,-6.53%
22,COc1cccc2c(O)cc(=O)n(C)c12,6.83%
23,O=C(N/C(=C/C=C\c1ccccc1)C(=O)N1CCOCC1)c1ccc(Br)cc1,8.04%
24,COc1ccc(NC(=S)NCCc2c[nH]c3ccccc23)cc1,7.25%
25,CCCCc1oc2ccccc2c1C(=O)c1cc(I)c(OCCN(CC)CC)c(I)c1,72.2% (active)
26,O=c1oc2c(CN3CCN(CCO)CC3)c(O)ccc2cc1-c1ccccn1,-38.1%

row,SMILES,inhibition
1,CCN(CC)c1ccc([C@H]2[C@@H]3CCCC[C@]3(O)CCN2CC(=O)NCc2ccco2)cc1,-20.6%
2,CN1C(=O)C(O)(CC(=O)/C=C/C=C/c2ccccc2)c2ccccc21 (configuration not stated),-13.6%
3,Cc1ccc2c(c1)C1(C(=O)N2)N2CCCC2C(C(=O)c2ccc3ccccc3c2)C12C(=O)Nc1ccccc12 (configuration not stated),8.82%
4,COc1ccc(CCNc2ncnc3c2[nH]c2cc(OC)c(OC)cc23)cc1OC,68.2% (active)
5,O=C(Nc1nc2ccccc2s1)c1ccc(F)cc1,4.49%
6,CC(C)CCn1c(N2CCc3ccccc3C2)nc2c1c(=O)[nH]c(=O)n2C,-3.91%
7,COc1ccc(C2NC(=O)c3ccccc3O2)c(OC)c1OC (configuration not stated),-1.29%
8,OC(CCCN1CCCCC1)(c1ccccc1)c1ccccc1,10.1%
9,Cn1c2ccccc2c2cc(/C=C(\NC(=O)c3ccccc3)C(=O)O)ccc21,-10.8%
10,O=C(c1ccc(O)cc1)c1ccc(O)cc1O,-19.8%
11,Cc1ccc2c(c1)C(O)(CC(=O)/C=C/C=C/c1ccccc1)C(=O)N2 (configuration not stated),-10.7%
12,O=C(CCCn1c(=O)oc2ccccc21)N1CCN(c2ccc(F)cc2)CC1,-3.01%
13,COc1ccc2c(=O)c(-c3cnn(-c4ccccc4)c3)c(C)oc2c1,-8.23%
14,O=C1c2cccc3cccc(c23)C(=O)N1c1ccccn1,-4.1%
15,O=C(c1ccc(-c2ccccc2)c(F)c1)C1CCCN(C(=O)c2cncs2)C1 (configuration not stated),-5.72%
16,CN(C)CCOC(c1ccccc1)c1ccccc1 (tested in a mixture with another compound),0.693%
17,COc1cc(/C=C/C(=O)N2CCCC2)cc(OC)c1OC,-3.32%
18,COC(=O)c1ccc(=O)n(Cc2ccco2)c1,-5.57%
19,COC(=O)c1sccc1NC(=O)Nc1ccccc1F,-4.3%
20,CCc1nc2ccccc2c(NC(=O)CN2CC(C)CC(C)C2)c1C (configuration not stated),-5.82%
21,CC(OC(=O)c1cc(=O)[nH]c2ccccc12)C(=O)c1ccccc1 (configuration not stated),1.44%
22,CCN(CC)c1ccc(C2=NNC(=O)CC2C)cc1[N+](=O)[O-] (configuration not stated),-0.17%
23,c1ccc(Nc2cccc3c(Nc4ccccc4)cccc23)cc1,51.9% (active)
24,CCOC(=O)c1oc2cc(O)cc(C)c2c(=O)c1-c1cscn1,5.2%
25,CC(=O)SC1CC2=CC(=O)CCC2(C)C2CCC3(C)C(CCC34CCC(=O)O4)C12 (configuration not stated),-15.3%
26,COc1cc2[nH]c3c(=O)n(CCN4CCOCC4)cnc3c2cc1OC,1.23%

row,SMILES,inhibition
1,CCOC(=O)c1c(O)c2c([nH]c1=O)CCCC2,2.81%
2,COCCNC(=O)CSc1ccc(Cl)cc1,-17.2%
3,Cc1c(NC(=O)c2cccs2)cccc1[N+](=O)[O-],0.122%
4,N/C(=N\OC(=O)c1ccc(Br)o1)c1ccccn1,-4.88%
5,CN(C)c1ccc(C(CN)c2c[nH]c3ccccc23)cc1 (configuration not stated),-2.21%
6,C[C@H](NC(=O)OC(C)(C)C)C(=O)NCC1CCC(C(=O)O)CC1 (some centres not stated),-0.108%
7,O=c1c(-c2ccc3c(c2)OCCO3)coc2cc(OC3OC(CO)C(O)C(O)C3O)ccc12 (configuration not stated),2.13%
8,CC1(C)OC2OC(C(=O)N/N=C/c3ccccc3F)C3OC(C)(C)OC3C2O1 (configuration not stated),-8.91%
9,Cn1c(=O)[nH]c(=O)c2c1ncn2CCN1CCOCC1,-9.6%
10,Cc1cnc(C(=O)N2CCCC(C(=O)c3ccc(Cl)cc3C)C2)cn1 (configuration not stated),3.18%
11,COc1cccc(CN2C(=O)N(C(C)C)C(N(O)C(=O)NC(C)C)C2(C)C)c1OC (configuration not stated),2.14%
12,CC(=O)N(CCC(Cc1ccccc1)c1ccc2c(c1)OCO2)Cc1ccc(Cl)cc1 (configuration not stated),16.3%
13,CC1CCN(CCOCCOc2ccccc2Br)CC1,-6.71%
14,Cc1ccc2nc(C)c3c(c2c1)OC(C(C)(Cl)Br)C3 (configuration not stated),3.5%
15,CCOC(=O)c1ccc(N2C(=O)C(CC(N)=O)N(CCc3ccc(OC)c(OC)c3)C2=S)cc1 (configuration not stated),3.53%
16,O=[N+]([O-])c1ccc2cn[nH]c2c1,-3.19%
17,CC1=C/C(=N\N=C2\NC(=O)C(CC(=O)Nc3ccccc3F)S2)CC(C)(C)C1 (configuration not stated),-3.25%
18,CC(=O)OCC#CCSc1nc2ccccc2n1C,-0.59%
19,COc1ccc(-c2noc(CCc3ccccc3)n2)cc1,-6.01%
20,Cc1oc2c(CN3CCCC3)c(O)ccc2c(=O)c1-c1ccc(Cl)cc1,2.93%
21,CC(=O)c1cn(C)c(=O)[nH]c1=O,-3.65%
22,CSCC[C@H](NC(=O)NC1CCCC1)C(=O)O,-5.4%
23,CC1(C)CC(=O)c2cn3c(nc2C1)nc1ccccc13,-4.04%
24,CC(=O)N1CC2(C)CN(C(C)=O)CC(C)(C1)C2,-4.54%
25,CCOc1ccc2oc(-c3ccccc3)c(C(=O)O)c2c1,-1.63%
26,Clc1ccc(OCCCN2CCCCC2)c(Br)c1,5.3%

row,SMILES,inhibition
1,O=[N+]([O-])c1cc(/C=N/n2cnnc2)ccc1N1CCCC1,-0.23%
2,Cc1ccc2[nH]c(=O)c(Cc3ccccc3)c(O)c2c1,-9.59%
3,CCOc1ccc(C(=O)NCC2(c3ccccc3)CCOCC2)cc1,-5.73%
4,N/C(=N\OC(=O)/C=C/c1ccccc1)c1ccc(Br)cc1,-5.01%
5,COc1ccc(-c2[nH]ncc2CN(CCO)Cc2cccs2)c(F)c1,-3.67%
6,COc1ccc(N2C(=O)[C@@H]3Cc4ccccc4CN3C2=O)cc1,-7.83%
7,CC(=O)NCCCC(=O)NC(CCC(=O)OCc1ccccc1)C(=O)OCc1ccccc1 (configuration not stated),-10.8%
8,Cc1nc(N[C@@H](Cc2c[nH]c3ccccc23)C(=O)O)c2oc3ccccc3c2n1,-19.8%
9,CCOc1ccc(C(=O)Nc2ccc(N3CCN(C(C)=O)CC3)cc2)cc1[N+](=O)[O-],-3.31%
10,Clc1ccc(CCNc2ncnc3nc[nH]c23)cc1,1.95%
11,CCOc1ccccc1Oc1coc2cc(OCC(=O)O)ccc2c1=O,-12.3%
12,COc1ccc(S(=O)(=O)N2CCN(C(=O)COc3ccc4c(C)cc(=O)oc4c3)CC2)cc1,-4%
13,O=C(COc1ccccc1)Nc1ccc2c(c1)C(=O)N(CC1CCCO1)C2=O (configuration not stated),-9.17%
14,CN(C)C(=O)CCCCCCCCC(=O)N(C)C,-13.3%
15,COc1ccc(/C=C(/C#N)c2cccnc2)cc1OC,-8.25%
16,O=C(NCCc1ccccc1)C1CCN(C2CCN(Cc3ccco3)CC2)CC1,-15.9%
17,CCOC(=O)c1cc2c(nc1N)CC(C)(CC)OC2 (configuration not stated),-11.6%
18,COc1cccc(/C=C/C(=O)c2c(O)cc(C)oc2=O)c1O,-38.5%
19,CC(C)CC1c2[nH]c3ccccc3c2CCN1C(=O)CCC(=O)N(C)C (configuration not stated),-3.31%
20,CC(CN1c2ccccc2Sc2ccccc21)N(C)C (configuration not stated),7.73%
21,O=C(OCCNC(=O)c1ccc2ccccc2n1)c1ccc(F)cc1,3.05%
22,O=C(O)CCCNc1ccc(S(=O)(=O)Nc2ccccc2C(=O)O)cc1C(=O)O,-12.9%
23,CCN(CC)CCNc1ccc(CO)c2sc3ccccc3c(=O)c12,61.5% (active)
24,COc1ccc(C(=O)C2CCCCC2=O)cc1 (configuration not stated),-11.5%
